In paper PMC7862700, “An all-to-all approach to the identification of sequence-specific readers for epigenetic DNA modifications on cytosine” one finds binding signal data, which are given here for one sequence.

Holding throughout (test): DAPPL (digital affinity profiling via proximity ligation, sequencing); 10 mM Tris-HCl pH 7.5, 50 mM NaCl, 1 mM DTT, 4% glycerol, room temperature, 30 min; GST-TFs on glutathione beads, 16-mer random dsDNA library, 0.1% formaldehyde crosslink after washing; high values mean tight binding
Settings in all cases: protein: recombinant; tags: N-terminal GST; dsDNA, one strand shown

The target of one assay is T1, GABPA (Homo sapiens, UniProt Q06546 1-454).
T1 sequence: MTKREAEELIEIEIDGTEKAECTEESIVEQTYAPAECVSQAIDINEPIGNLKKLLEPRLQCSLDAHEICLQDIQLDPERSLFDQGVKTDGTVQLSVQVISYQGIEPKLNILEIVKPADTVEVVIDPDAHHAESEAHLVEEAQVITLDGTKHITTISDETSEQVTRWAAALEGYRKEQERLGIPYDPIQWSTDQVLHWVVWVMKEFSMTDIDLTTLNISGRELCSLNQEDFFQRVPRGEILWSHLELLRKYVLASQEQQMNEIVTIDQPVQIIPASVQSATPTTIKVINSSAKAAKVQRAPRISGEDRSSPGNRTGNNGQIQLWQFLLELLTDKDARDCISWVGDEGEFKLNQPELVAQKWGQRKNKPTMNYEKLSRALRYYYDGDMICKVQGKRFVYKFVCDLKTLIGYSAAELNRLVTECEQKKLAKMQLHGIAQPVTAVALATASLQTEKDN
The method, boiled down: (§1)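 Binding signal is given per hexamer as its read frequency for a factor divided by its frequency in the tag-only sample. GST-fused human transcription factors were expressed in yeast, captured on glutathione beads, barcoded with DNA and pooled with that sample, then incubated with 200 nmole of a 16-mer random double-stranded DNA library in Tris/NaCl/DTT/glycerol buffer for 30 min at room temperature. The pools were then washed, crosslinked, proximity-ligated, amplified by PCR and sequenced on an Illumina NextSeq500.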

The target of another assay is T2, ERG (Homo sapiens, UniProt P11308 1-479).
T2 sequence: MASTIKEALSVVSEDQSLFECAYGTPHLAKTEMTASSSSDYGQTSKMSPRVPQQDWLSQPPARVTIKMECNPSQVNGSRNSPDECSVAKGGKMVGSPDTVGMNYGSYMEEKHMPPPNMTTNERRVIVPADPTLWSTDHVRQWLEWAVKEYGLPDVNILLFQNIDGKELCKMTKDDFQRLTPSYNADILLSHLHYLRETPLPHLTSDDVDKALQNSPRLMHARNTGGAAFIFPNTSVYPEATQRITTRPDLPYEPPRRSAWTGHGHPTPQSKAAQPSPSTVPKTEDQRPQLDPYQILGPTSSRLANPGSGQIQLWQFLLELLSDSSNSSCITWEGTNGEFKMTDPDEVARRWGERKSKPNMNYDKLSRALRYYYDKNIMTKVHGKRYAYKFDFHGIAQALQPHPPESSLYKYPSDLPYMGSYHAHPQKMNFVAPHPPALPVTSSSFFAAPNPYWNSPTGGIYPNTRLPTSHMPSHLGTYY
The method, boiled down: as §1

A further assay deals with T3, EHF (Homo sapiens, UniProt Q9NZC4 1-300).
T3 sequence: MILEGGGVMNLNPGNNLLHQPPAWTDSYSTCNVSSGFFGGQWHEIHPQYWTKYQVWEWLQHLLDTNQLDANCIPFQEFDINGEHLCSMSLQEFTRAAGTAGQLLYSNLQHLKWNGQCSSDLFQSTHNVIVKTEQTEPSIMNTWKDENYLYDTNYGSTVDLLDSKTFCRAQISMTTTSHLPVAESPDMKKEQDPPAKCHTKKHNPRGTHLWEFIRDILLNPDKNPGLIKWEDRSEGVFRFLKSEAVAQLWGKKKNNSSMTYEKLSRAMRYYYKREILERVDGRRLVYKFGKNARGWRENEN
The method, boiled down: as §1

The next assay addresses SPIB (Homo sapiens, UniProt Q01892 1-262). Put shortly:
as §1

A further assay addresses T4, ELK3 (Homo sapiens, UniProt P41970 1-407).
T4 sequence: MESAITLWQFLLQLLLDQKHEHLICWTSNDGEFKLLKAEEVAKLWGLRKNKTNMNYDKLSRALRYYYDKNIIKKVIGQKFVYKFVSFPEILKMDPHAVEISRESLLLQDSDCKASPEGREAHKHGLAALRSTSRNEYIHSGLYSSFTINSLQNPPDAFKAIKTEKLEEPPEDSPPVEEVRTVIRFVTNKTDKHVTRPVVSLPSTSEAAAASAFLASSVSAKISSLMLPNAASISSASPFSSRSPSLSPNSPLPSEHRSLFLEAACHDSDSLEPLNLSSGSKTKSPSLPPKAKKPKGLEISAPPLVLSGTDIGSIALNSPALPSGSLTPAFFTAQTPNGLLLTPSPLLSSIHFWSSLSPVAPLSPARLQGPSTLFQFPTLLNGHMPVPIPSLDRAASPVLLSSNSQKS
The method, boiled down:
as §1

Another assay concerns the target T5, SPIC (Homo sapiens, UniProt Q8N5J4 1-248).
T5 sequence: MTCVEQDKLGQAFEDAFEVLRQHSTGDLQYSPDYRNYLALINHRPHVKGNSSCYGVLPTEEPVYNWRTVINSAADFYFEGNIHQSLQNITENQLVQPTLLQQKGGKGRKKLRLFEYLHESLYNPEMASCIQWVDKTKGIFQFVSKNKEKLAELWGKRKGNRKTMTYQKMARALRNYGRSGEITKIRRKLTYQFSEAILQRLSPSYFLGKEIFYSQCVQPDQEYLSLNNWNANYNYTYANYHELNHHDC
Put shortly:
as §1

For another assay, the target named is ELF4 (Homo sapiens, UniProt Q99607 1-663). The method, boiled down: as §1
Chain of ELF4 (Q99607 whole entry): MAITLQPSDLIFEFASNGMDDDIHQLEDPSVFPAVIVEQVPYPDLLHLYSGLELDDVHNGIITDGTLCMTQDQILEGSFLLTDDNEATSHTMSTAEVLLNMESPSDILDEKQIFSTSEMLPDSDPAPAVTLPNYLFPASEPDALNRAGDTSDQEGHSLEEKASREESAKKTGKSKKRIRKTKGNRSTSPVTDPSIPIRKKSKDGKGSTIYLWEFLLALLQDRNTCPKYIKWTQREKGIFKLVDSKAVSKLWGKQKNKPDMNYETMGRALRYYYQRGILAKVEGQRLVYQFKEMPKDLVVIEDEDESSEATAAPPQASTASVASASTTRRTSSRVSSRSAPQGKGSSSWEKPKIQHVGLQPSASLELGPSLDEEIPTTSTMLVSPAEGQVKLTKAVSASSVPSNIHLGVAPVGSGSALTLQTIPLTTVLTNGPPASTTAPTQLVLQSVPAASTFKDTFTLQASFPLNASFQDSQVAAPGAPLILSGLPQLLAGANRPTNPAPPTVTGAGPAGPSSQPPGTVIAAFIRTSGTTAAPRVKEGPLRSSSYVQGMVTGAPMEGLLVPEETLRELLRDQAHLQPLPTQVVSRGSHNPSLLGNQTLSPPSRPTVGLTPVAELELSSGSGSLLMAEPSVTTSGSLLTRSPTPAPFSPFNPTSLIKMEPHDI
The target of a further assay is T6, ELK4 (Homo sapiens, UniProt P28324-2 1-405).
T6 sequence: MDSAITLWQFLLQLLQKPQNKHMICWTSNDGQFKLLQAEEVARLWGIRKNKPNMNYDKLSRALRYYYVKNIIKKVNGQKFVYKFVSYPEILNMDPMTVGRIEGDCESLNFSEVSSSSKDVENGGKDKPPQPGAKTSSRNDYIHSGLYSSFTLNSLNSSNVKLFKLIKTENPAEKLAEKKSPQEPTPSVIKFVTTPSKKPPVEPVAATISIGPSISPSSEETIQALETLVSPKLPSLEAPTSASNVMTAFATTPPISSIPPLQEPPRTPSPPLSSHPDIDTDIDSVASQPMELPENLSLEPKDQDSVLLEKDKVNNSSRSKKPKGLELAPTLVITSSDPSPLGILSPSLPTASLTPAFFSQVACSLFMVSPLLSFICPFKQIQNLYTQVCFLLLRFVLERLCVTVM
The method, boiled down:
as §1

A further assay addresses T7, ERF (Homo sapiens, UniProt P50548 1-548).
T7 sequence: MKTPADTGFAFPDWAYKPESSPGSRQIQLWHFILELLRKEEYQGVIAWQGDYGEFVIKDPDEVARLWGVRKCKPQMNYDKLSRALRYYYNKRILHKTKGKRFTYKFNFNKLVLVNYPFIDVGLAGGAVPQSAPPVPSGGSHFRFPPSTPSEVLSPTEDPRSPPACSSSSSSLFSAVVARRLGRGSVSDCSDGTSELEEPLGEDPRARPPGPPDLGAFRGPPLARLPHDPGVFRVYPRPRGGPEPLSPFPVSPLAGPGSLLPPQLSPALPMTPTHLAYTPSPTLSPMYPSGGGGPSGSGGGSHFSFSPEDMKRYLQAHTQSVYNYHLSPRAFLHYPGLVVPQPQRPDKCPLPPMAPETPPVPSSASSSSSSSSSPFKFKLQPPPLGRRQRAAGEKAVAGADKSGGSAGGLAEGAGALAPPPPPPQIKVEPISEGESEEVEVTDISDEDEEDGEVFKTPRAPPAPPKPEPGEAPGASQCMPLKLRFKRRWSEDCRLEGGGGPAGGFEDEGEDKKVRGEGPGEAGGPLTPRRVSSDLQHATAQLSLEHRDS
Put shortly: as §1

For another assay, the target named is T8, ETV3L (Homo sapiens, UniProt Q6ZN32 1-361).
T8 sequence: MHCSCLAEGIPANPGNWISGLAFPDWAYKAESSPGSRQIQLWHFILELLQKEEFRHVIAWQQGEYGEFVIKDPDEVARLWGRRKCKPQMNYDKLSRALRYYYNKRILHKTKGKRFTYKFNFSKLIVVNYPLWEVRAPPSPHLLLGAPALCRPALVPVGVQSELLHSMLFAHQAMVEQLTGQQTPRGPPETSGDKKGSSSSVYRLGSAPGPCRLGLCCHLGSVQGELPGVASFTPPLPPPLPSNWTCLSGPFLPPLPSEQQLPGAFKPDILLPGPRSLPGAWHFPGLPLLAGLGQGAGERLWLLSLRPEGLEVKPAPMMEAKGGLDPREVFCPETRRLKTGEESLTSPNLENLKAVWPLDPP
Put shortly: as §1

For a further assay, the target named is T9, ETS2 (Homo sapiens, UniProt P15036 1-469).
T9 sequence: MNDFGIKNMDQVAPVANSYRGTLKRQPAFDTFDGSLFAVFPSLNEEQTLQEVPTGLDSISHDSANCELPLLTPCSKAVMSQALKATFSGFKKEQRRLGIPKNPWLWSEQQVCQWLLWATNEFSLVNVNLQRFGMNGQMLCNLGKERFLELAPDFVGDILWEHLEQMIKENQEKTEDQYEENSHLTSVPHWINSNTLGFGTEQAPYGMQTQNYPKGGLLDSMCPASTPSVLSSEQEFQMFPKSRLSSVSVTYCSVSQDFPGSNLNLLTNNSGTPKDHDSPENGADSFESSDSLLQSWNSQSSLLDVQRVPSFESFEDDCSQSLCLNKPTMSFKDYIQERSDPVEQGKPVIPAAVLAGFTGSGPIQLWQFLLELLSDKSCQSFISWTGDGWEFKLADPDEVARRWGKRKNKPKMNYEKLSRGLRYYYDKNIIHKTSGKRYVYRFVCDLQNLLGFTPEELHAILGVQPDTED
The method, boiled down:
as §1

The next assay concerns the target T10, ETV7 (Homo sapiens, UniProt Q9Y603 1-341).
T10 sequence: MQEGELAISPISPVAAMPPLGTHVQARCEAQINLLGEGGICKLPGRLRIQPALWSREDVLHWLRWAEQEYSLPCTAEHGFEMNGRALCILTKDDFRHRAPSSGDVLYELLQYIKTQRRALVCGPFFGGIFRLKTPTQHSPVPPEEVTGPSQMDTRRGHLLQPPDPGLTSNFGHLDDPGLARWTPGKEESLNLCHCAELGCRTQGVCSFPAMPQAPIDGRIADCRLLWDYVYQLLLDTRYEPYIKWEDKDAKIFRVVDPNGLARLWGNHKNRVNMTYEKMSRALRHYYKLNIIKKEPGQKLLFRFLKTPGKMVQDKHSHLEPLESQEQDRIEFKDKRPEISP
Put shortly: as §1

For a further assay, the target named is T11, ETV3 (Homo sapiens, UniProt P41162-2 1-143).
T11 sequence: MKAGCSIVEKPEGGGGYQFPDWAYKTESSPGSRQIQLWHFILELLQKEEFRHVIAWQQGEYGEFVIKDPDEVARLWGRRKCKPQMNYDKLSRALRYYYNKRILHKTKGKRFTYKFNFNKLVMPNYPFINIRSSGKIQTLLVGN
The method, boiled down: as §1

In a further assay the target is ETV6 (Homo sapiens, UniProt P41212 1-452). Put shortly: as §1
Chain of ETV6 (P41212 whole entry): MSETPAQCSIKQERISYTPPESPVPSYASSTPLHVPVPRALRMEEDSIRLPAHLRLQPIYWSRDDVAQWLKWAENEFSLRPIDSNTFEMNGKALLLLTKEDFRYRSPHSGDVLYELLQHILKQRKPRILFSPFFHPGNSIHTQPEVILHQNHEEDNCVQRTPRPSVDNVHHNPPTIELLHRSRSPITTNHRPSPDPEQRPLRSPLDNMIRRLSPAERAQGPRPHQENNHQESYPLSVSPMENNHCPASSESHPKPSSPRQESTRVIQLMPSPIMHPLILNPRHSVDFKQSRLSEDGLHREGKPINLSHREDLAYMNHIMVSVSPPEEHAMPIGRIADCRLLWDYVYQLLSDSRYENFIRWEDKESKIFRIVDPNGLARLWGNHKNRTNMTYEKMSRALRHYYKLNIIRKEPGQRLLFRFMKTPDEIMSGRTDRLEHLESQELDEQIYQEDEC

Chain of SPIB (Q01892 whole entry): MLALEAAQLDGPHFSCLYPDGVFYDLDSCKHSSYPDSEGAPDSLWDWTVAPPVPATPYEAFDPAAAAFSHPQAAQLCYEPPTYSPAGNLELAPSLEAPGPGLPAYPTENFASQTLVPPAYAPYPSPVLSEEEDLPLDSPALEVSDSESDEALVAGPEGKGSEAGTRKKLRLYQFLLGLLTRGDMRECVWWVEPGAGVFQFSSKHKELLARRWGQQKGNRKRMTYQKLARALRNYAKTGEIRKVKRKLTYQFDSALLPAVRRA

For CATATG, the binding signal with GABPA was 1.09 fold enrichment (6-mer frequency, TF over GST control); with ERG, 1.07 fold enrichment (6-mer frequency, TF over GST control); with EHF it was 1.01 fold enrichment (6-mer frequency, TF over GST control); in the assay with SPIB, 1.04 fold enrichment (6-mer frequency, TF over GST control); with ELK3, 1.04 fold enrichment (6-mer frequency, TF over GST control); in the assay with SPIC it was 1.01 fold enrichment (6-mer frequency, TF over GST control). Also, the binding signal is 1.04 fold enrichment (6-mer frequency, TF over GST control) with ELF4; 1.11 fold enrichment (6-mer frequency, TF over GST control) with ELK4; 1.06 fold enrichment (6-mer frequency, TF over GST control) in the assay with ERF; 1.06 fold enrichment (6-mer frequency, TF over GST control) with ETV3L; 1.04 fold enrichment (6-mer frequency, TF over GST control) with ETS2; 1.14 fold enrichment (6-mer frequency, TF over GST control) in the assay with ETV7. In addition, the binding signal in the assay with ETV3 is 1.02 fold enrichment (6-mer frequency, TF over GST control); with ETV6, 1.03 fold enrichment (6-mer frequency, TF over GST control).
